Measured values published in PubChem BioAssay (EPA / NIEHS).
Active and inactive are the calls of the source. The calls were made as follows: active = hit-call score of the fitted dose curve at least 0.9, where 1 is the maximum; inactive = score below 0.9.

Assay: ATG_SREBP_CIS: Attagene CIS-FACTORIAL HepG2 Assay for human Sterol Regulatory Element Binding (SREBP) (AID 2282962)
Settings: HepG2 Attagene cis-factorial SREBP reporter, mRNA; actives raise or lower the signal
Method: ATG_CIS is a cell-based, multiplexed-readout assay that uses HepG2, a human liver cell line, with measurements taken at 24 hours after chemical dosing in a 24-well plate.ATG_SREBP_CIS is one of 52 assay component(s) measured or calculated from the ATG_CIS assay. It is designed to make measurements of mRNA induction, a form of inducible reporter, as detected with fluorescence intensity signals by Reverse transcription polymerase chain reaction (RT-PCR) and Capillary electrophoresis technology.Data from the assay component ATG_SREBP_CIS was analyzed into 1 assay endpoint. This assay endpoint, ATG_SREBP_CIS, was analyzed with bidirectional fitting relative to DMSO as the negative control and baseline of activity. Using a type of inducible reporter, measures of mRNA for gain or loss-of-signal activity can be used to understand the reporter gene at the transcription factor-level as they relate to the gene SREBF1. Furthermore, this assay endpoint can be referred to as a primary readout, because this assay has produced multiple assay endpoints where this one serves a reporter gene function. To generalize the intended target to other relatable targets, this assay endpoint is annotated to the dna binding intended target family, where the subfamily is basic helix-loop-helix leucine zipper.
Human liver HepG2 cells are transiently transfected with multiple reporter transcription units (MRTUs) in 6-well plates using FuGene 6 reagent (Roche; 3 ml FuGene/1 mg DNA). The MRTU constructs are regulated by a cis-regulating element (promoter). […] A major difference between the CIS and TRANS system is that in CIS activities of endogenous TFs are measured, whereas the TRANS assay evaluates changes in activities of exogenous, chimeric NR-Gal4 proteins. […] At the end of 24 hour incubation, total RNA was isolated using TriZol reagent (Invitrogen). The isolated RNA is then reverse-transcribed using oligo(dT) primer and Mo-MLV reverse transcriptase (Invitrogen) with DNAse I (Ambion) treatment for 30 min. The one-tenth of the produced cDNA was amplified by PCR using Taq DNA polymerase (Invitrogen) and two reporter sequence-specific primers. The PCR products were fluorescently labeled by primer extension with 6-arboxyfluorescein (6-FAM) 5'-labeled reporter sequence-specific primer (2 min at 95 C, 20 s at 68 C and 10 min at 72 C) and these products were digested with 5U of HpaI (New England Biolabs) for 2h at 37 C. The fragments were purified using Qiaquick PCR columns (Qiagen), analyzed on an ABI 3130xL genetic analyzer (Applied Biosystems) with peak positions identified by using a set of X-rhodamine (ROX)-labeled MapMarker1000 molecular weight standards (BioVentures). The raw capillary electrophoresis data was processed using Attagraph software (Attagene).

Row | Compound | outcome | AC50
1 | Cc1ccc(CCl)cc1 | inactive | 
2 | O=C1C=CC(=O)c2ccccc21 | inactive | 
3 | CCCCCCCCBr | inactive | 
4 | C=CC(=O)NC(C)(C)CC(C)=O | inactive | 
5 | O=C(O)COc1ccc(Cl)cc1 | inactive | 
6 | O=[N+]([O-])c1cc([As](=O)(O)O)ccc1O | inactive | 
7 | Nc1cccnc1 | inactive | 
8 | COc1ccc(N)cc1 | inactive | 
9 | N#Cc1ccncc1 | inactive | 
10 | CCOP(=S)(OCC)SCS(=O)(=O)C(C)(C)C | inactive | 
11 | O=C(NC(=O)c1c(F)cccc1F)Nc1cc(Cl)c(F)c(Cl)c1F | inactive | 
12 | Nc1ccc(Br)cc1 | inactive | 
13 | Nc1ncn[nH]1 | inactive | 
14 | COc1ccc([N+](=O)[O-])cc1O | inactive | 
15 | Clc1ccc(C(Cl)(Cl)Cl)cn1 | inactive | 
16 | Cc1cc(Cl)ccc1OC(C)C(=O)O (stereo not given) | inactive | 
17 | CCCCCCCCCCCCc1cccc(S(=O)(=O)O)c1 | inactive | 
18 | Nc1ccc(N)cc1 | inactive | 
19 | CCCCC(CC)C(=O)Cl (stereo not given) | inactive | 
20 | CCC(C)(C#N)N=NC(C)(C#N)CC (stereo not given) | inactive | 

Row | Compound | outcome | AC50
21 | O=S(=O)(c1ccc(Cl)cc1)c1cc(Cl)c(Cl)cc1Cl |  | 14.5 µM (active)
22 | Oc1ccc(Cc2ccc(O)cc2)cc1 | inactive | 
23 | CC(C)(c1ccc(O)c(-c2ccccc2)c1)c1ccc(O)c(-c2ccccc2)c1 | inactive | 
24 | N#Cc1ccc(Cl)cc1 | inactive | 
25 | CC(C)(C1CCC(O)CC1)C1CCC(O)CC1 (stereo not given) | inactive | 
26 | COCCl | inactive | 
27 | Cc1cc(Cl)ccc1N | inactive | 
28 | N#CS | inactive | 
29 | CC(C)O.CC(C)O.OCCN(CCO)CCO.OCCN(CCO)CCO.[Ti] | inactive | 
30 | C#CCOC(=O)/C=C(C)/C=C/CC(C)CCCC(C)C (stereo not given) | inactive | 
31 | O=C(Cl)OCCOCCOC(=O)Cl | inactive | 
32 | O=[N+]([O-])c1c2ccccc2cc2ccccc12 | inactive | 
33 | O=c1nc(O)n(Cl)c(=O)n1Cl | inactive | 
34 | CCOC(=O)Cc1ccccc1 | inactive | 
35 | c1cc[c]([Sb]([c]2ccccc2)[c]2ccccc2)cc1 | inactive | 
36 | CC(C)[C@H](C(=O)OC(C#N)c1cccc(Oc2ccccc2)c1)c1ccc(OC(F)F)cc1 (stereo not given in full) | inactive | 
37 | OC(Cc1ccccc1Cl)(Cn1[nH]cnc1=S)C1(Cl)CC1 (stereo not given) | inactive | 
38 | O=C(Nc1ccc(Br)cc1)c1cc(Br)cc(Br)c1O | inactive | 
39 | [F][Sn]([c]1ccccc1)([c]1ccccc1)[c]1ccccc1 | inactive | 
40 | CC(C)(COCC1CO1)COCC1CO1 (stereo not given) | inactive | 
